Several values for one entry are separate records, joined by “and”; a condition that tells them apart may be missing. Equal values may be shown once. The whole screen tested about 5,500 compounds, of which about 2,000 (36%) were called active. Not shown: some 18% with an inconclusive outcome. Rule as the data show it: active = normalized growth mostly below about 0.91 (no sharp cut-off); inconclusive = no clear call, values can overlap the other calls; inactive = mostly above about 0.92. Some of the results follow.
Assay: chemical genetic growth profiling, strain panel (AID 1159580);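 also: tested at 20 µM; growth read once vehicle control cultures reached saturation at 30 °C; 1 = growth at the plate median or of vehicle wells; lower values mean less growth of the strain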
Details: S. cerevisiae deletion strains, growth OD

Measured: normalized growth

CC(=O)O[C@@H]1C2CC[C@@H]3C1(C[C@@H](O)[C@@]1(O)[C@@H](C[C@H](O)C1(C)C)[C@]3(C)O)C[C@@]2(C)O (stereo partly drawn)
inactive: locus YAL021C, strain ccr4, active compounds read low 0.996 | locus YAL026C, strain drs2, active compounds read low 0.984 | locus YAL030W, strain snc1, active compounds read low 0.992 | locus YBL061C, strain skt5, active compounds read low 1 | locus YBR009C, strain hhf1, active compounds read low 0.99 | locus YBR021W, strain FUR4, active compounds read low 1.02 | locus YBR023C, strain chs3, active compounds read low 0.997 | locus YBR171W, strain sec66, active compounds read low 0.979 | locus YBR229C, strain ROT2, active compounds read low 0.958 | locus YBR231C, strain swc5, active compounds read low 0.997 | locus YBR279W, strain paf1, active compounds read low 1 | locus YCL011C, strain gbp2, active compounds read low 0.985 | locus YCL016C, strain dcc1, active compounds read low 0.987 | locus YCL029C, strain bik1, active compounds read low 0.974 | locus YCL061C, strain MRC1, active compounds read low 0.995 | locus YCL069W, strain vba3, active compounds read low 0.989 | locus YCR088W, strain abp1, active compounds read low 0.988 | locus YDL005C, strain med2, active compounds read low 0.976 | locus YDL035C, strain GPR1, active compounds read low 0.998 | locus YDL040C, strain nat1, active compounds read low 0.986 | locus YDL074C, strain BRE1, active compounds read low 1.07 | locus YDL101C, strain DUN1, active compounds read low 0.988 | locus YDL134C, strain PPH21, active compounds read low 1.05 | locus YDL185W, strain tfp1, active compounds read low 0.992 | locus YDL192W, strain arf1, active compounds read low 0.992 | locus YDR001C, strain nth1, active compounds read low 0.996 | locus YDR069C, strain doa4, active compounds read low 0.999 | locus YDR101C, strain arx1, active compounds read low 0.976 | locus YDR137W, strain rgp1, active compounds read low 0.922 | locus YDR159W, strain sac3, active compounds read low 0.995 | locus YDR162C, strain NBP2, active compounds read low 1.01 | locus YDR195W, strain ref2 0.962 | locus YDR297W, strain sur2, active compounds read low 0.989 | locus YDR318W, strain mcm21, active compounds read low 0.991 | locus YDR334W, strain swr1, active compounds read low 0.957 | locus YDR335W, strain msn5, active compounds read low 0.999 | locus YDR388W, active compounds read low 0.996 | locus YDR392W, strain spt3, active compounds read low 0.993 | locus YDR502C, strain sam2, active compounds read low 1 | locus YEL003W, strain gim4, active compounds read low 0.988 | locus YEL037C, strain rad23, active compounds read low 0.997 | locus YEL061C, strain CIN8 (second series), active compounds read low 0.99 | locus YER015W, strain faa2, active compounds read low 0.997 | locus YER016W, strain bim1, active compounds read low 0.985 | locus YER110C, active compounds read low 0.96 | locus YER111C, strain swi4, active compounds read low 0.998 | locus YER155C, strain BEM2 (second series), active compounds read low 0.977 | locus YER155C, strain BEM2, active compounds read low 0.997 | locus YER167W, strain BCK2, active compounds read low 0.998 | locus YFR010W, strain ubp6, active compounds read low 0.977 | locus YGL078C, strain dbp3, active compounds read low 1 | locus YGL086W, strain mad1, active compounds read low 1 | locus YGL167C, strain pmr1, active compounds read low 0.998 | locus YGL173C, strain kem1, active compounds read low 0.987 | locus YGL227W, strain vid30, active compounds read low 0.998 | locus YGL240W, strain doc1, active compounds read low 0.991 | locus YGL248W, strain PDE1, active compounds read low 1.02 | locus YGL253W, strain hxk2, active compounds read low 0.996 | locus YGR078C, strain PAC10, active compounds read low 1.01 | locus YGR135W, strain pre9, active compounds read low 1.05 | locus YGR252W, strain gcn5, active compounds read low 1.08 | locus YHR013C, strain ard1, active compounds read low 0.984 | locus YHR027C, strain rpn1, active compounds read low 0.989 | locus YHR030C, strain SLT2, active compounds read low 1 and 0.972 | locus YHR079C, strain IRE1 (second series), active compounds read low 0.983 | locus YHR079C, strain IRE1, active compounds read low 0.959 | locus YHR094C, strain hxt1, active compounds read low 0.991 | locus YHR129C, strain ARP1, active compounds read low 1.01 | locus YHR142W, strain chs7, active compounds read low 0.997 | locus YHR200W, strain rpn10, active compounds read low 0.995 | locus YIL066C, strain RNR3, active compounds read low 1 | locus YIL073C, strain SPO22, active compounds read low 1.08 | locus YIL125W, strain kgd1, active compounds read low 0.971 | locus YIR030C, strain dcg1, active compounds read low 0.993 | locus YJL092W, strain hpr5, active compounds read low 0.985 | locus YJL095W, strain BCK1 (second series), active compounds read low 0.996 | locus YJL095W, strain BCK1, active compounds read low 1.06 and 0.981 | locus YJL115W, strain asf1, active compounds read low 0.969 | locus YJL129C, strain trk1, active compounds read low 0.992 | locus YJL134W, strain LCB3, active compounds read low 0.99 | locus YJL154C, strain vps35, active compounds read low 0.983 | locus YJL164C, strain tpk1, active compounds read low 0.995 | locus YJL166W, strain qcr8, active compounds read low 0.999 | locus YJL168C, strain set2, active compounds read low 0.995 | locus YJL187C, strain SWE1 (second series), active compounds read low 0.995 | locus YJL187C, strain SWE1, active compounds read low 0.994 | locus YJR066W, strain TOR1, active compounds read low 0.961 | locus YKL009W, strain mrt4, active compounds read low 0.992 | locus YKL068W, active compounds read low 0.988 | locus YKL085W, strain MDH1 (second series), active compounds read low 0.999 | locus YKL085W, strain MDH1, active compounds read low 0.999 | locus YKL160W, strain elf1, active compounds read low 0.998 | locus YKL190W, strain CNB1, active compounds read low 1.01 | locus YKR001C, strain vps1, active compounds read low 0.997 | locus YKR026C, strain gcn3, active compounds read low 0.987 | locus YKR091W, strain srl3, active compounds read low 1 | locus YLL001W, strain dnm1, active compounds read low 0.991 | locus YLL026W, active compounds read low 0.993 | locus YLL041C, strain sdh2, active compounds read low 0.989 | locus YLR027C, strain aat2, active compounds read low 0.985 | locus YLR039C, strain RIC1, active compounds read low 1.19 | locus YLR058C, strain SHM2, active compounds read low 0.993 | locus YLR102C, strain apc9, active compounds read low 0.999 | locus YLR113W, strain HOG1, active compounds read low 0.987 | locus YLR221C, strain rsa3, active compounds read low 0.992 | locus YLR258W, strain gsy2, active compounds read low 0.983 | locus YLR262C, strain YPT6 (second series), active compounds read low 1 | locus YLR268W, strain sec22, active compounds read low 0.987 | locus YLR320W, strain mms22, active compounds read low 1.01 | locus YLR342W, strain FKS1 (second series), active compounds read low 0.986 | locus YLR342W, strain FKS1, active compounds read low 1 | locus YLR357W, strain rsc2, active compounds read low 0.995 | locus YLR370C, strain arc18, active compounds read low 1 | locus YLR371W, strain rom2, active compounds read low 1 | locus YLR384C, strain iki3, active compounds read low 0.99 | locus YLR418C, strain cdc73, active compounds read low 1.01 | locus YML016C, strain PPZ1, active compounds read low 0.99 | locus YML032C, strain rad52, active compounds read low 0.99 | locus YML120C, strain ndi1, active compounds read low 0.994 | locus YML124C, strain tub3, active compounds read low 1 | locus YMR058W, strain fet3, active compounds read low 0.984 | locus YMR078C, strain ctf18, active compounds read low 0.99 | locus YMR125W, strain sto1, active compounds read low 0.981 | locus YMR129W, active compounds read low 0.993 | locus YMR205C, strain PFK2, active compounds read low 1.01 | locus YMR223W, strain ubp8, active compounds read low 1.01 | locus YMR231W, strain pep5, active compounds read low 0.993 | locus YMR263W, strain SAP30, active compounds read low 0.991 | locus YMR307W, strain GAS1, active compounds read low 1.16 | locus YNL067W, strain RPL9B, active compounds read low 1.01 | locus YNL071W, strain lat1, active compounds read low 0.981 | locus YNL153C, strain GIM3, active compounds read low 0.994 | locus YNL183C, strain NPR1, active compounds read low 0.952 | locus YNL209W, strain ssb2, active compounds read low 0.987 | locus YNL233W, strain BNI4, active compounds read low 1.05 | locus YNL248C, strain rpa49, active compounds read low 0.98 | locus YNL250W, strain rad50, active compounds read low 0.974 | locus YNL271C, strain bni1, active compounds read low 1 | locus YNL298W, strain CLA4, active compounds read low 0.992 | locus YNL307C, strain MCK1, active compounds read low 0.99 | locus YNL322C, strain KRE1 (second series), active compounds read low 0.99 | locus YNL322C, strain KRE1, active compounds read low 0.992 | locus YNR049C, strain mso1, active compounds read low 0.996 | locus YNR052C, strain pop2, active compounds read low 1.01 | locus YOL006C, strain TOP1, active compounds read low 1.16 | locus YOL012C, strain htz1 1.28 | locus YOL147C, strain pex11, active compounds read low 1 | locus YOR001W, strain rrp6, active compounds read low 0.987 | locus YOR061W, strain CKA2, active compounds read low 0.985 | locus YOR069W, strain VPS5, active compounds read low 1.01 | locus YOR070C, strain gyp1, active compounds read low 0.985 | locus YOR080W, strain dia2, active compounds read low 0.997 | locus YOR083W, strain WHI5, active compounds read low 1 | locus YOR106W, strain vam3, active compounds read low 0.985 | locus YOR136W, strain idh2, active compounds read low 0.995 | locus YOR144C, strain elg1, active compounds read low 0.994 | locus YOR184W, strain ser1, active compounds read low 0.992 | locus YOR231W, strain MKK1, active compounds read low 0.963 | locus YOR265W, strain rbl2, active compounds read low 0.994 | locus YOR270C, strain vph1, active compounds read low 0.984 | locus YOR290C, strain snf2, active compounds read low 1 | locus YOR316C, strain cot1, active compounds read low 0.987 | locus YPL051W, strain arl3, active compounds read low 1.01 | locus YPL078C, strain atp4, active compounds read low 0.996 | locus YPL106C, strain sse1, active compounds read low 0.98 | locus YPL240C, strain hsp82, active compounds read low 0.98 | locus YPL241C, strain CIN2, active compounds read low 1.01 | locus YPL256C, strain CLN2, active compounds read low 0.995 | locus YPR119W, strain clb2, active compounds read low 0.992 | locus YPR141C, strain kar3, active compounds read low 0.979 | locus YPR163C, strain tif3, active compounds read low 1.01 | locus YPR167C, strain met16, active compounds read low 1 | strain wtn01, active compounds read low 0.985
